Drawing on PubChem BioAssay (NCI), this text covers growth for 40 compounds.

About 83,000 compounds went through this panel and 20% of them were active in at least one assay; those are over-represented in the sample as a whole.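 Interpretation: 100, growth as untreated; towards 0, rising growth inhibition; 0, no net growth; 0 to -100, cell death. Compounds scoring below 10 were considered active.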 Calls of active or inactive are those of the source.

The test system of this assay is HL-60(TB) leukemia. The assay can be described thus: NCI-60 one-dose screen, 48 h (100 = growth as untreated, 0 = no growth, -100 = all killed). To be noted: 10 µM unless noted.
Turning to `COc1ccc(CSc2nnc(SCC(=O)Nc3ccc(Cl)cc3)s2)cc1`, the growth was 56.9% (inactive).

Consider `Nc1ccccc1SC1CC(=O)N(c2ccc(Cl)c(Cl)c2)C1=O` (stereo not given), for which the growth is 139% (inactive).

In the case of `COc1ccc(-c2nnc(SCC(=O)c3ccccc3)o2)cc1`, the growth is 80.5% (inactive).

As for `COc1cc(-c2nn3c(/C=C4/C(=O)Nc5ccccc54)c(-c4ccc(C)cc4)nc3s2)cc(OC)c1OC`, the growth was 34.8% (inactive).

With `CCCCCCCCOc1ccc(/C=N/Nc2cc(C)nc3ccc(Br)cc23)cc1`, the growth was 60.4% (inactive).

For the compound `Cc1cc2c(cc1C)Nc1sc(NC(=O)CN3CCN(C)CC3)nc1C(=O)N2`, the growth was 83.3% (inactive).

Turning to `COc1cc(/C=C2\C(=O)N(c3c(Cl)cccc3Cl)c3ccccc32)cc(OC)c1O`, the growth is -6.44% (active).

Consider `COC(=O)c1ccc2[nH]c(O)c(C(=Nc3ccc(N(C)C(=O)CN4CCN(C)CC4)cc3)c3cccc(OC)c3)c2c1`, for which the growth is -35.9% (active).

Regarding `COc1ccc(-c2c(-c3ccc(OC)c(O)c3)cnc3ncnn23)cc1`, the growth was 106% (inactive).

In the case of `C=C1CC[C@@H]2C(C)(C)[C@@H](O)CC[C@@]2(C)[C@@H]1COc1ccc2ccc(=O)oc2c1`, the growth is 69.1% (inactive).

As to `C[C@]12CC[C@@H]3c4ccc(O)cc4CC[C@H]3[C@@H]1CC[C@@H]2NS(=O)(=O)c1ccc(C(F)(F)F)cc1`, the growth is 19.5% (inactive).

Consider `COc1ccc(-c2cc(-c3cccnc3)nc3sc4c(=O)[nH]c(-c5ccc(Cl)cc5)nc4c23)cc1OC`, for which the growth was 90.3% (inactive).

Turning to `CC(C)(C)c1nc(-c2cccc(NS(=O)(=O)c3c(F)cccc3F)c2F)c(-c2ccnc(N)n2)s1`, the growth is 35.1% (inactive).

Take `NC(=O)CC1(c2ccccc2)CCCCC1`: the growth is 98.4% (inactive).

Turning to `O=C1/C(=C/c2ccccc2[N+](=O)[O-])COc2ccc(O)c(O)c21`, the growth is -29.2% (active).

With `CC/C(=C(/c1ccc(OCCN(C)C)cc1)c1ccc(OC(=O)CCC(=O)c2c(C)[nH]c(/C=C3\N=C(c4ccc[nH]4)C=C3OC)c2C)cc1)c1ccccc1`, the growth is 24.2% (inactive).

In the case of `CCCCCCCCCCCCCCCCCC1=NCCN1CCNC(C)=O`, the growth is 79.2% (inactive).

As for `CCCn1cc(/C=N\N=C2\C(=O)Nc3ccc(C)cc32)c2ccccc21`, the growth was -22.6% (active).

Consider `Cc1ccc(C(=O)N/N=C/c2cccc([N+](=O)[O-])c2)cn1`, for which the growth is 74% (inactive).

Consider `CCOC(=O)c1ccccc1OC(=O)NNc1ccccc1`, for which the growth was -7.77% (active).

In the case of `CCOC(=O)C/C(C)=N\NC(=O)c1ccncc1`, the growth is 99.4% (inactive).

On to `COc1c(C(=O)/C=C/c2ccc(C)o2)c(O)cc2occc12`, for which the growth was 44.6% (inactive).

`CCC1(CC)NC(=O)c2c(c3ccc(Cl)c(Cl)c3n2C)C1C#N` (stereo not given): the growth was 91.3% (inactive).

`COC(=O)C1(C(=O)OC)C2C(=O)C3C(C21)C3(C(=O)OC(C)(C)C)C(=O)OC(C)(C)C` (stereo not given): the growth is 96.6% (inactive).

Turning to `C=C1C(=O)O[C@H]2[C@H]1CC/C(COC(=O)c1cn(C)c3ccccc13)=C\CC[C@@]1(C)O[C@@H]21`, the growth is 2.98% (active).

Turning to `COC(CCP(=O)(c1ccccc1)c1ccccc1)(C(=O)c1ccccc1)c1ccccc1` (stereo not given), the growth is 7.75% (active).

Regarding `Cc1ccc(-c2cc(-c3cccnc3)[nH]c(=O)c2C#N)cc1`, the growth was 99% (inactive).

As to `COc1cccc2c1O/C(=C\c1c([N+](=O)[O-])ncn1C)C2=O`, the growth was 95.8% (inactive).

With `Cc1ccc(NC(=O)c2ccc(Nc3ncnc4c3cnn4-c3cccc(F)c3)cc2)cc1`, the growth was 90.2% (inactive).

Take `Cc1ccc(C2CC(c3ccc(Nc4nc(NCCO)nc(Nc5ccc(Cl)cc5)n4)cc3)=NN2c2cc(Cl)cc(Cl)c2)cc1` (stereo not given): the growth was 100% (inactive).

With `COc1cc(NS(=O)(=O)c2ccc(-c3cnc(C4CC4)o3)cc2)ccc1F`, the growth was 1.92% (active).

Turning to `CC1CCN(Cc2ccc(NC(=O)c3cc4ccc5cccnc5c4[nH]3)cc2)CC1`, the growth is 11.5% (inactive).

Take `O=C1/C(=C/c2ccccc2)CN(C(=O)CCN2CCC(=NO)CC2)C/C1=C\c1ccccc1`: the growth is 5.03% (active).

For `C=CC(COC(c1ccccc1)(c1ccccc1)c1ccccc1)N(CC)CC` (stereo not given), the growth was 48.1% (inactive).

As for `O=C(/C=C/c1cc(-c2ccc3c(c2)OCO3)n[nH]1)c1ccc2c(c1)OCO2`, the growth was 79.7% (inactive).

In the case of `CCCCCCCCCCOC(C)=O`, the growth was 107% (inactive).

In the case of `COc1cc(C2=Nc3c/c(=C\c4c(O)[nH]c5ccc(Cl)cc45)ccc3=N2)cc(OC)c1OC`, the growth is 11.8% (inactive).

With `O=C1CS/C(=N/c2nnc(-c3ccc(O)cc3)s2)N1`, the growth is 98.8% (inactive).

`C[C@@H](CO)[C@@H]1CC[C@]2(C(=O)N3CCN(C)CC3)CC[C@]3(C)[C@H](CC[C@@H]4[C@@]5(C)CC[C@H](O)C(C)(C)[C@@H]5CC[C@]43C)[C@@H]12`: the growth is -46.9% (active).

Consider `COc1cccc(/C=C2\SC(N3CCN(c4ccccn4)CC3)=NC2=O)c1`, for which the growth was 95.5% (inactive).
